Structures are written as SMILES. Calls of active or inactive are those of the source. No rule for the calls is given here.

This assay in a line: liver-stage malaria parasite load reduction – cell-based, known kinase inhibitor set, luminescence, hepatoma host viability (AID 624392).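 Also: infected cells incubated roughly two days before readout.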 As to conditions: Plasmodium liver stage in hepatoma cells, luciferase luminescence, concentration not given here; liver cell % of control: measured here: host liver cell viability; parasite % of control: stronger effect = lower value.
On to `Cn1cc(C2=C(c3cccnc3)C(=O)NC2=O)c2ccccc21`, for which the liver cell % of control came to 312% and the parasite % of control was 2% (active).

As to `COc1cc[nH]c1C=C1C(=O)Nc2ccccc21`, the liver cell % of control came to 116% and the parasite % of control is 24.2% (inactive).

In the case of `O=C1NC(=NCCc2cccs2)SC1=Cc1ccc2ncccc2c1`, the liver cell % of control amounted to 118% and the parasite % of control was 40.6% (inactive).

Take `COc1cc(F)c(F)cc1C(=O)c1cnc(NC2CCN(S(C)(=O)=O)CC2)nc1N`: the parasite % of control was 392% (inactive) and the liver cell % of control came to 107%.

On to `COc1ccccc1CN=C1NC(=O)C(=Cc2ccc3ncccc3c2)S1`, for which the liver cell % of control stood at 98.9% and the parasite % of control is 28.1% (inactive).

For the molecule `COc1cccc(C2=C(c3cn(C)c4cccc(OC)c34)C(=O)NC2=O)c1`, the liver cell % of control was 91.4% and the parasite % of control was 121% (inactive).

Regarding `Cn1cc(C2=C(Nc3ccccc3)C(=O)NC2=O)c2ccccc21`, the liver cell % of control stood at 106% and the parasite % of control was 67.5% (inactive).

With `Cn1cc(C2=C(c3ccccc3)C(=O)NC2=O)c2ccccc21`, the parasite % of control was 41% (inactive) and the liver cell % of control was 104%.

Regarding `COc1ccc(CCN=C2NC(=O)C(=Cc3ccc4ncccc4c3)S2)cc1`, the liver cell % of control stood at 99.3% and the parasite % of control was 48.7% (inactive).

Take `CC(=C1SC(=NCc2cccs2)NC1=O)c1ccc2ncccc2c1`: the parasite % of control was 33.7% (inactive) and the liver cell % of control amounted to 89.5%.

In the case of `COc1ccccc1CCN=C1NC(=O)C(=Cc2ccc3ncccc3c2)S1`, the liver cell % of control turned out to be 109% and the parasite % of control was 68.7% (inactive).

For the molecule `COc1cc[nH]c1C=C1C(=O)Nc2ccc(F)c(C#CC3(O)CCOCC3)c21`, the liver cell % of control worked out at 128% and the parasite % of control is 1.61% (active).

For `Cn1cc(C2=C(c3c4n(c5ccccc35)CCCC4)C(=O)NC2=O)c2ccccc21`, the liver cell % of control was 77.8% and the parasite % of control is 85.7% (inactive).

For `O=[N+]([O-])c1ccc2c(c1)C(c1ccccc1Cl)=Nc1c(n[nH]c1-c1cccnc1)N2`, the liver cell % of control worked out at 237% and the parasite % of control was 4.98% (inactive).
